{"source": "PubChem BioAssay (Tox21)", "note": "Where “and” joins values, the source holds several entries; their conditions need not be identical. Equal values may be shown once. Inconclusive results are not listed. A call without a number means that no potency is given here. Unmarked numbers belong to inactive results. Calls of active or inactive are those of the source. The call rests on the fitted dose curve; in most records, active means well fitted cell-killing curve with a large enough effect in the repeat runs (not every such curve was filed as active); inconclusive means weak or mixed curves, or effect the other way; inactive means no such curve, though single readings can be large or run the other way. Potency means the concentration at half of the fitted maximal effect.", "data": [{"test": "qHTS assay to identify small molecule antagonists of the farnesoid-X-receptor (FXR) signaling pathway - cell viability counter screen (AID 743221); further: nearly all actives have a fitted effect of over 50% in size", "conditions": "FXR-bla HEK293T viability, CellTiter-Glo luminescence, 16 h; series mostly up to 62.6 µM; activity change, negative = cytotoxicity: at the top concentration", "source_text": "National Center for Advancing Translational Sciences [NCATS]\nNIH Chemical Genomics Center [NCGC]\nU.S. Environmental Protection Agency [EPA]\nNational Institutes of Environmental Health Sciences [NIEHS]\nNational Toxicology Program [NTP]\nU.S. Food and Drug Administration [FDA]\nThe farnesoid-X-receptor (FXR), a nuclear hormone receptor, is highly expressed in liver, intestine, kidney and adrenal cortex. Natural ligands of FXR are the bile acids (Cholic acid, Chenodeoxy cholic acid etc). FXR is an important regulator of diverse metabolic pathways, including the bile acid homeostasis, lipid and glucose metabolisms. FXR regulates the expression of target genes by binding either as a monomer or as a heterodimer with the retinoid X receptor (RXR). Numerous studies have reported that FXR exerts protective function during cholestasis, diabetes, liver regeneration, and cancer. To identify compounds that inhibit FXR signaling, GeneBLAzer FXR-UAS-bla HEK 293T cell line (Invitrogen, Carlsbad, CA) containing a beta-lactamase reporter gene under the control of a UAS response element was used to screen the Tox21 10K compound library. The cytotoxicity of the Tox21 compound library against the FXR-bla cell line was tested in parallel by measuring the cell viability using CellTiter-Glo assay in the same wells.\nTox21 Assay Protocol Summary:\nFXR-bla cells were dispensed at 5000 cells/5uL/well in 1536-well black wall/clear bottom plates using a Multidrop Combi (Thermo Fisher Scientific, Waltham, MA) dispenser. After the assay plates were incubated at 37 C and 5% CO2 for 5 h, 23 nL of compounds dissolved in DMSO, positive controls or DMSO only was transferred to the assay plate by a Pintool station (Kalypsys, San Diego, CA), followed by addition of 1 uL Chenodeoxycholic acid (50 uM, final concentration in the wells). The assay plates were incubated at 37C for 16 h. After 1 uL of LiveBLAzerTM B/G FRET substrate was added using a Bioraptr Flying Reagent Dispenser (FRD) workstation (Beckman Coulter, Indianapolis, IN), the plates were incubated at room temperature for 2 h, and fluorescence intensity was measured by an Envision plate reader (PerkinElmer, Shelton, CT). For cell viability readout that measures cytotoxicity, 4uL/well of CellTiter-Glo reagent was added into the assay plates using a Bioraptr FRD. After 30 min incubation at room temperature, the luminescence intensity in the plates was measured using a ViewLux plate reader (PerkinElmer).", "values": [{"smiles": "ClC(Cl)(Cl)Br", "Potency": "inactive"}, {"smiles": "NN=C(N)N", "Potency": "inactive"}, {"smiles": "O=[N+]([O-])/N=C1\\NCCN1Cc1ccc(Cl)nc1", "Potency": "inactive"}, {"smiles": "CC(C)(C#N)N=NC(C)(C)C#N", "Potency": "inactive"}, {"smiles": "CC1(C)C(C(=O)OC(C#N)c2cccc(Oc3ccccc3)c2)C1(C)C", "note": "(stereo not given)", "Potency": "inactive"}, {"smiles": "CCCCOCCOC(C)=O", "Potency": "inactive"}, {"smiles": "COc1ccc(O)c(C(C)(C)C)c1", "Potency": "inactive"}, {"smiles": "Cc1cc(Cl)ccc1N=CN(C)C", "Potency": "inactive"}, {"smiles": "CC1(C)Cc2cccc(O)c2O1", "Potency": "inactive"}, {"smiles": "Cn1c(-c2ccccc2)cc(-c2ccccc2)[n+]1C", "Potency": "inactive"}, {"smiles": "O=NN(c1ccccc1)c1ccccc1", "Potency": "inactive"}, {"smiles": "O=C1Nc2ccc(Cl)cc2C(c2ccccc2)=NC1O", "note": "(stereo not given)", "Potency": "inactive"}, {"smiles": "O=C1CCCO1", "Potency": "inactive"}, {"smiles": "CCCCCCCCCCCCCl", "Potency": "inactive"}, {"smiles": "CSc1nc(NC(C)C)nc(NC(C)C)n1", "Potency": "inactive"}, {"smiles": "Clc1ccc(C(Cl)(Cl)Cl)cc1", "Potency": "inactive"}, {"smiles": "CCCCCCCCCc1ccc(O)cc1", "activity change, negative = cytotoxicity": "3.2% [at 81.1 µM]"}, {"smiles": "N#CC(c1ccccc1)c1ccccc1", "Potency": "inactive"}, {"smiles": "OCCOCCO", "Potency": "inactive"}, {"smiles": "COC(=O)Nc1nc2ccccc2[nH]1", "Potency": "inactive"}, {"smiles": "CN(C)c1ccccc1", "Potency": "inactive"}, {"smiles": "CCN(CC)C(=O)C(C)Oc1cccc2ccccc12", "note": "(stereo not given)", "Potency": "inactive"}, {"smiles": "N#CCCCCC#N", "Potency": "inactive"}, {"smiles": "Oc1ccc(Cl)cc1Cl", "Potency": "inactive"}, {"smiles": "CC(C)(c1ccccc1)c1ccc(O)cc1", "Potency": "inactive"}, {"smiles": "CCC1(c2ccc(N)cc2)CCC(=O)NC1=O", "note": "(stereo not given)", "Potency": "inactive"}, {"smiles": "[CH3][Sn]([Cl])([Cl])[Cl]", "Potency": "inactive"}, {"smiles": "CCOP(=S)(OCC)SCSC(C)(C)C", "Potency": "inactive"}, {"smiles": "CCNCC", "Potency": "inactive"}, {"smiles": "S=c1[nH]c2ccccc2[nH]1", "Potency": "inactive"}, {"smiles": "Nc1ccc2ccccc2c1", "Potency": "inactive"}, {"smiles": "CNC(=O)CSP(=S)(OC)OC", "Potency": "inactive"}, {"smiles": "CC(C)(O)C(=O)Nc1ccc([N+](=O)[O-])c(C(F)(F)F)c1", "Potency": "inactive"}, {"smiles": "ClC(Cl)=C(Cl)C(Cl)=C(Cl)Cl", "Potency": "inactive"}, {"smiles": "Nc1ncn[nH]1", "Potency": "inactive"}, {"smiles": "COP(=S)(OC)Oc1ccc(S(=O)(=O)N(C)C)cc1", "Potency": "inactive"}, {"smiles": "Clc1cccc(C(Cl)(Cl)Cl)n1", "Potency": "inactive"}, {"smiles": "C[N+](C)(C)CC(=O)[O-]", "Potency": "inactive"}, {"smiles": "O=S(=O)(O)C(F)(F)C(F)(F)C(F)(F)C(F)(F)C(F)(F)C(F)(F)C(F)(F)C(F)(F)F", "Potency": "41.6 µM (active) and 13.8 µM (active) and 6.16 µM (active)"}, {"smiles": "NC(=O)CN1CCCC1=O", "Potency": "inactive"}]}]}
